PubChem BioAssay
Calls of active or inactive are those of the source.

How the values were obtained:
[1] = anti-His antibody binders, primary screen, artefact control for SMM control protein annotation, biochemical, small-molecule microarray, 635 nm fluorescence (AID 1128); conditions: anti-His Alexa647 antibody binding, higher = more signal;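 also: score merges feature fluorescence with signal-to-noise for each printed compound spot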
[2] = tested on: Human papillomavirus type 1a E7 protein (residues 1-88); assay: HPV1a E7 small-molecule binders, primary screen, biochemical, small-molecule microarray, residues 1-88, 635 nm (AID 1129); conditions: small-molecule microarray binding, fluorescence 635 nm; higher = more signal
[3] = biological target: Focal adhesion kinase 1 (Homo sapiens) (UniProt Q05397); assay: small-molecule microarray binders of FAK, primary screen, biochemical, 635/667 nm fluorescence, BSA, DTT (AID 1130); conditions: PTK2 binding, 635 nm fluorescence, higher = more signal;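 also: composite of spot emission at 667 nm and signal to noise over triplicate slides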
Sequence of Focal adhesion kinase 1 (Homo sapiens) (Q05397 whole entry, looked up): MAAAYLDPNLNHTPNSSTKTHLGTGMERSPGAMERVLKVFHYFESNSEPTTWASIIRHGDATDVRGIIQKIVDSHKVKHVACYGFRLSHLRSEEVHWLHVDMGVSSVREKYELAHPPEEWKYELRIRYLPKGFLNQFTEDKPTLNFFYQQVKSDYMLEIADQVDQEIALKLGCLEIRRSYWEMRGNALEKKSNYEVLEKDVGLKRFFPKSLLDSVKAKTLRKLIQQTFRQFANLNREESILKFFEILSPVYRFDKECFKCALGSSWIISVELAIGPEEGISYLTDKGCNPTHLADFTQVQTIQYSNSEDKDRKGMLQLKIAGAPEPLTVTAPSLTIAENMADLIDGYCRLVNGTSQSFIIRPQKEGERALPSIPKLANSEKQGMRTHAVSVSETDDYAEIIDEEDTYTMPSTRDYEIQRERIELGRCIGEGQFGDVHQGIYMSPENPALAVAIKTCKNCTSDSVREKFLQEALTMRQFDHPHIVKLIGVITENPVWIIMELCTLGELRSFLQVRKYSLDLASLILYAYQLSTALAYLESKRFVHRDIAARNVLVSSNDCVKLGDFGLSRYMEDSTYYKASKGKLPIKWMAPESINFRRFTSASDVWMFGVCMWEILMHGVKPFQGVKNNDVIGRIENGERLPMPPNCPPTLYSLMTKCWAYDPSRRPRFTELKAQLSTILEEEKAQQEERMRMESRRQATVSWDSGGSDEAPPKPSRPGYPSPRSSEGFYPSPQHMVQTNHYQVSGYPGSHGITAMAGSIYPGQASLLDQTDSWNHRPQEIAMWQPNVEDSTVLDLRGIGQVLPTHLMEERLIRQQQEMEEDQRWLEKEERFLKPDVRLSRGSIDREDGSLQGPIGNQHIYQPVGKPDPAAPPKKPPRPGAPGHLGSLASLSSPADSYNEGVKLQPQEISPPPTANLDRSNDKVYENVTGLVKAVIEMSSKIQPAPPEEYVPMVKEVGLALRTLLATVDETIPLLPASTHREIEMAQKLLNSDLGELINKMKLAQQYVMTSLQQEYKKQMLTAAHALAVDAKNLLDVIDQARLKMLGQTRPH

[4] = tested on: Fibrinogen (Alexa647-labelled); assay: fibrinogen binders on compound microarrays, profiling panel, artefact control for SMM control-protein annotation, biochemical, small-molecule microarray, 635/667 nm fluorescence (AID 1131); conditions: fibrinogen-A647 binding fluorescence, higher = more signal;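 also: z-score merges 667 nm fluorescence with per-spot signal-to-noise over triplicate slides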
[5] = biological target: Follistatin (Homo sapiens) (UniProt P19883); assay: follistatin binders on small-molecule microarrays, primary screen, biochemical, small-molecule microarray, 635/667 nm fluorescence (AID 1132); conditions: FST binding, 635 nm fluorescence, higher = more signal
Sequence of Follistatin (Homo sapiens) (P19883 whole entry, looked up): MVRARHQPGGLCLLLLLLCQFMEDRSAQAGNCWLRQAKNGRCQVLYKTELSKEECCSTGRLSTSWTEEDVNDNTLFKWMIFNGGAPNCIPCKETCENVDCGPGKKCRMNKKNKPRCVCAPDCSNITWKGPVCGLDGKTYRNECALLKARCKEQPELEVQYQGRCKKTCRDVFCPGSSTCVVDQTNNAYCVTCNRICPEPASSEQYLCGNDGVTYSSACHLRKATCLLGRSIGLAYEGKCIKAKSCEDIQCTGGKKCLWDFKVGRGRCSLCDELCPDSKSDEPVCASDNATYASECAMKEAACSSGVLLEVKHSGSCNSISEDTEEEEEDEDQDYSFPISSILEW

[6] = biological target: Fibroblast growth factor 2 (Homo sapiens) (UniProt P09038); assay: FGF2 binders on small-molecule microarrays, primary screen, biochemical, small-molecule microarray, 635/667 nm fluorescence (AID 1133); conditions: small-molecule microarray binding, FGF2, fluorescence 635/667; higher = more signal
Sequence of Fibroblast growth factor 2 (Homo sapiens) (P09038 whole entry, looked up): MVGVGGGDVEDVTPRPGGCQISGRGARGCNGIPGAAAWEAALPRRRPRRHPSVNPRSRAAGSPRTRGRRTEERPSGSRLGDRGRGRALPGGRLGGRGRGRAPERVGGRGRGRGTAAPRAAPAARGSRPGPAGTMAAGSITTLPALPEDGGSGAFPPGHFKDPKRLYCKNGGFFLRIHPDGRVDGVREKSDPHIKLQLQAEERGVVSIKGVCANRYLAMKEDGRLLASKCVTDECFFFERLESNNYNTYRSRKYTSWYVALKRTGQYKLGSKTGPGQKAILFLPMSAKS

[7] = mitochondrial membrane potential change in A549 cells, profiling panel, cell-based, JC-1 fluorescence, basal, 24 h, 100 nL (AID 1138); conditions: higher = more signal;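 also: A549 lung adenocarcinoma cells under basal conditions with no added stimulus; test concentration not given here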
Lefty1 = Lefty1 binders on small-molecule microarrays, primary screen, biochemical, small-molecule microarray, 635/667 nm fluorescence (AID 1139); conditions: small-molecule microarray binding, fluorescence 635/667; higher = more signal
[8] = tested on: wheat germ agglutinin (Triticum aestivum), Alexa647-labelled; assay: wheat germ agglutinin binders on compound microarrays, profiling panel, artefact control for SMM control-protein annotation, biochemical, small-molecule microarray, 635/667 nm fluorescence (AID 1140); conditions: WGA-A647 binding, 635 nm fluorescence, higher = more signal;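 also: score merges 667 nm feature emission with signal to noise over triplicate slides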
[9] = biological target: Luciferin 4-monooxygenase (Photinus pyralis) (UniProt P08659); assay: firefly luciferase enzyme inhibitors, primary screen, biochemical, luminescence, purified enzyme, 2006 set (AID 1141); conditions: SteadyGlo luminescence, 30 min, higher = more signal, called active from +8 up or from −8 down;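 also: cell-free assay with purified firefly luciferase at 100 ng per well in PBS; test concentration not given here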
Sequence of Luciferin 4-monooxygenase (Photinus pyralis) (P08659 whole entry, looked up): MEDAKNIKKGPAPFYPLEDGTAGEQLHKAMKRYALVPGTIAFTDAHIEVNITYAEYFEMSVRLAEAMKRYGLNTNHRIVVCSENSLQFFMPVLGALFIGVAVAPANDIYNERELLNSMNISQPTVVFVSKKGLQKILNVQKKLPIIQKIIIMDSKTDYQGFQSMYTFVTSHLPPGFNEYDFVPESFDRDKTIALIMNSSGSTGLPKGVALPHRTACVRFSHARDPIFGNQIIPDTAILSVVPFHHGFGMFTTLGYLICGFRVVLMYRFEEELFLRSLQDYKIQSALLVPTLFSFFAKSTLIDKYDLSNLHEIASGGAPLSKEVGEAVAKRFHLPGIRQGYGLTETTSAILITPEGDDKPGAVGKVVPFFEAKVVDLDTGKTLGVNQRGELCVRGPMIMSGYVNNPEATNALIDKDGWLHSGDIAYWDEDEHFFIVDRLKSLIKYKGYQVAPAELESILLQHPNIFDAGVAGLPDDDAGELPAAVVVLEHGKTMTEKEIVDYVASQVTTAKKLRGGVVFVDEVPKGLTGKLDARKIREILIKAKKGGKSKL

Row | Compound | composite z-score [1] | composite z-score [2] | composite z-score [3] | composite z-score [4] | composite z-score [5] | composite z-score [6] | z-score [7] | composite z-score (Lefty1) | composite z-score [8] | z-score [9]
1 | COc1cc2c(cc1OC)CN(C(=O)[C@H]1[C@@H]3C(=O)O[C@@H](c4ccccc4)[C@@H](c4ccccc4)N3[C@@H](c3ccc(O)cc3)[C@]13C(=O)Nc1ccc(C#CC4(O)CCCCCC4)cc13)CC2 | 1.5 | 1.23 | 1.02 | 0.86 | 1.28 | 1.71 | -1.23 | 0.59 | 1.31 | -0.409 (inactive)
2 | CO[C@H]1COC(=O)CC=C[C@@H](C)COC(=O)[C@@H](C)NC(=O)CC=C[C@@H]1C | -0.505 | -1.53 | -1.02 | -0.943 | 1.44 | 2.02 | 1.15 | 1.73 | -0.673 | -1.37 (inactive)
3 | COc1ccc(CCNC(=O)[C@@]2(c3ccc([N+](=O)[O-])cc3)CC(=O)N(C(C)C)[C@@H]2c2ccc(CO)cc2)cc1 | -0.601 | -0.622 | -0.637 | -2.13 | -0.669 | -0.848 | 0.774 | -2.2 | -0.81 | -0.939 (inactive)
4 | CO[C@H]1COC(=O)[C@H](Cc2ccccc2)NC(=O)CC=C[C@@H](C)[C@H](OC)COC(=O)CC=C[C@@H]1C | 0.809 | 0.779 | -0.237 | 0.256 | 0.424 | 0.144 | 1.64 | 0.492 | -0.12 | -1.27 (inactive)
5 | C[N+](C)(C)CCCCNC(=O)[C@@H]1C[C@@H]2C(=O)N3CCC[C@H]3C(=O)N2[C@@H]1c1cccc(OCCO)c1 | 2.72 | 0.143 | 0.275 | -0.181 | 1.39 | 1.73 | -0.0151 | 0.859 | -0.392 | -1.23 (inactive)
6 | C=C(CCCC)/C(=C/C[C@@H](OC(=O)c1ccncc1)c1ccc(CO)o1)c1cnc2ccccc2c1 | 1.24 | 0.723 | 1.64 | 0.878 | 1.46 | 1.69 | 0.146 | 1.65 | 1.22 | -3.5 (inactive)
7 | CC(=O)NCCCC[C@@H]1NC(=O)[C@H]2C[C@@H](C(=O)NCCCCCCN(C)C)[C@@H](c3ccc(O)cc3)N2C1=O | 3.14 | 1.25 | 0.554 | 0.793 | 1.34 | 0.903 | -1.26 | 1.55 | 1.29 | 0.0866 (inactive)
8 | CCCC[C@H]1OB(O)C[C@H]2C1=C(COC)C[C@H]1C(=O)N(Cc3ccccc3)C(=O)[C@H]12 | -0.438 | 0.422 | 0.112 | 0.575 | 0.935 | 1.18 | 1.03 | 0.499 | 0.552 | -1.22 (inactive)
9 | [N-]=[N+]=NCc1ccccc1C[C@]1(C(N)=O)N=C(c2ccc(OCCCO)cc2)O[C@H]1c1ccccc1CN=[N+]=[N-] | 3.15 | 0.974 | 1.21 | 0.98 | 1.01 | 0.19 | 1.3 | -0.621 | 1.32 | -3.84 (inactive)
10 | C=C(COC)/C(=C/C[C@@H](OC(=O)c1ccncc1)c1ccc(OCCO)cc1)c1cc(C(=O)OC)ccc1OC | 2.06 | 1.21 | 1.21 | 0.791 | 0.59 | 0.334 | 2.2 | 0.716 | 1.3 | -2.22 (inactive)
11 | CO[C@@H]1COC(=O)[C@@H]2CCCN2C(=O)CC=C[C@@H](C)[C@H](OC)COC(=O)[C@@H]2CCCN2C(=O)CC=C[C@H]1C | -0.775 | -1.7 | -0.191 | -1.15 | 1.34 | 1.58 | 1.01 | 1.31 | -0.949 | -1.44 (inactive)
12 | C[C@H]1C2[C@H](Cc3ccccc3)NC(=O)[C@]23C(=O)N[C@H](Cc2ccccc2)C(=O)N[C@@H](Cc2ccccc2)C(=O)NC/C=C\C/C=C/C3[C@@H]2O[C@]12C (stereo not given in full) | 0.133 | -0.318 | 0.838 | -1.84 | 0.162 | 0.0748 | 0.298 | -0.0066 | -0.125 | -1.06 (inactive)
13 | CO[C@@H]1COC(=O)CC=C[C@H](C)COC(=O)[C@H](Cc2ccccc2)NC(=O)CC=C[C@H]1C | 0.236 | -1.13 | -0.389 | -0.811 | 0.997 | 1.38 | 1.5 | 1.54 | -1.61 | -0.964 (inactive)
14 | O=C1OCC=C[C@H]2OC34C=CCN(Cc5ccccc5)C(=O)[C@H]3N(CCO)C(=O)[C@@H]4[C@@H]12 (stereo not given in full) | -0.29 | -0.766 | -0.248 | -1.04 | -0.0764 | -1.24 | -0.0233 | 0.0323 | -0.0943 | -3.69 (inactive)
15 | CCOC(=O)C[C@H]1[C@H](OC(=O)c2ccccc2-c2ccccc2)[C@@H](NC(=O)C2CCCCC2)c2cc(OCCCO)ccc2N1C(=O)c1ccccc1 | 0.198 | 0.352 | -0.268 | 0.334 | 0.392 | 1.39 | 1.33 | 0.845 | -0.109 | -0.539 (inactive)
16 | CO[C@H]1COC(=O)CC=C[C@H](C)COC(=O)[C@@H](OCc2ccccc2)C=C[C@@H]1C | 0.507 | -0.67 | -0.3 | -0.418 | 1.56 | 1.83 | 0.33 | 1.69 | -0.726 | -0.275 (inactive)
17 | COC(=O)c1ccc(C#CC(NP(=O)(c2ccccc2)c2ccccc2)c2ccccc2)cc1 (stereo not given) | 0.15 | 1.18 | 0.671 | 0.963 | 1.41 | -0.0037 | 1.53 | 0.468 | 1.43 | 0.853 (inactive)
